# What was measured:
# Test in all cases: DAPPL (digital affinity profiling via proximity ligation, sequencing); 10 mM Tris-HCl pH 7.5, 50 mM NaCl, 1 mM DTT, 4% glycerol, room temperature, 30 min; GST-TFs on glutathione beads, 16-mer random dsDNA library, 0.1% formaldehyde crosslink after washing; high values mean tight binding
# [1] = biological target: T1, FLI1 (Homo sapiens, UniProt Q01543 1-452); settings: protein: recombinant; tags: N-terminal GST; dsDNA, one strand shown
# T1 sequence: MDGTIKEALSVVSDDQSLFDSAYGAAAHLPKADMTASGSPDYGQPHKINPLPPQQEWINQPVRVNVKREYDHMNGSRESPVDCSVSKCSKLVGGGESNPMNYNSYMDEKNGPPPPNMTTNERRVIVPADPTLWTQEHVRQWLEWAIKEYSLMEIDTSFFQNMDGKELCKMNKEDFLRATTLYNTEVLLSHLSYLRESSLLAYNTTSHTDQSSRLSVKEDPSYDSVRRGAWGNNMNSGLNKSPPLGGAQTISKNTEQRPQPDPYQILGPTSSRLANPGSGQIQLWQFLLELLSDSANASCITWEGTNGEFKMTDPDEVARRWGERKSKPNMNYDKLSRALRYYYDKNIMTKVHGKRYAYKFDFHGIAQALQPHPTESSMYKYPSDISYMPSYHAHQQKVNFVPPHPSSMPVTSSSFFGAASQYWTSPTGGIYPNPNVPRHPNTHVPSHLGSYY
# Procedure, shortened: (§1)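 Each value of binding signal is a hexamer's read frequency for a factor divided by the same hexamer's frequency in the tag-only sample. Barcoded, bead-captured GST fusions of human transcription factors made in yeast were pooled with that sample and incubated with 200 nmole of a random double-stranded 16-mer DNA library in Tris/NaCl/DTT/glycerol buffer at room temperature for 30 min. Washing, 0.1% formaldehyde crosslinking, proximity ligation, PCR and Illumina NextSeq500 sequencing followed.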
# [2] = biological target: T2, ELK1 (Homo sapiens, UniProt P19419 1-428); settings: protein: recombinant; tags: N-terminal GST; dsDNA, one strand shown
# T2 sequence: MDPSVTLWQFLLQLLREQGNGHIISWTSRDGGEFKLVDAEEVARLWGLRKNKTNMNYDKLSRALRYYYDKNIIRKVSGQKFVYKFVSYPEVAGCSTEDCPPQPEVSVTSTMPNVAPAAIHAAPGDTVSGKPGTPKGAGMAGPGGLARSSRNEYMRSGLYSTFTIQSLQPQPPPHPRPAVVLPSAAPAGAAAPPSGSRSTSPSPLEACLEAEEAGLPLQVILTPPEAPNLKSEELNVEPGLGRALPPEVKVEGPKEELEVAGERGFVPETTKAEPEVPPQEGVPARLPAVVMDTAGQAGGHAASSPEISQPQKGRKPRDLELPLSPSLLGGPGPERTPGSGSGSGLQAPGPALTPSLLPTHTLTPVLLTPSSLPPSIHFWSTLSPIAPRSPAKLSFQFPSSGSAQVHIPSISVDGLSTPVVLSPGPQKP
# Procedure, shortened: as §1
# [3] = biological target: T3, GABPA (Homo sapiens, UniProt Q06546 1-454); settings: protein: recombinant; tags: N-terminal GST; dsDNA, one strand shown
# T3 sequence: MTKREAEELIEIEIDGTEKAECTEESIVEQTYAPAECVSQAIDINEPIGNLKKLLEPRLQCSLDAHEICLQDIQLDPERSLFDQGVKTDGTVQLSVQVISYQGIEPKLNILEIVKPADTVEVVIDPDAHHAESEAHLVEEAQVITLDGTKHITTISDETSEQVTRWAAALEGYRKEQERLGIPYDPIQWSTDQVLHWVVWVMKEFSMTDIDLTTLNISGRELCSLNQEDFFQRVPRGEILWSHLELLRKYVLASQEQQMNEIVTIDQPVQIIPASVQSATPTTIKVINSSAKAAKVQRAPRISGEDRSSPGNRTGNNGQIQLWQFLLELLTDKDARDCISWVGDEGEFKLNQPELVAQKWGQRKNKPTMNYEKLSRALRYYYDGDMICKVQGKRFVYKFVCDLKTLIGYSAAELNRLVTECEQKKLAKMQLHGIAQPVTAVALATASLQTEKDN
# Procedure, shortened: as §1
# [4] = biological target: T4, ERG (Homo sapiens, UniProt P11308 1-479); settings: protein: recombinant; tags: N-terminal GST; dsDNA, one strand shown
# T4 sequence: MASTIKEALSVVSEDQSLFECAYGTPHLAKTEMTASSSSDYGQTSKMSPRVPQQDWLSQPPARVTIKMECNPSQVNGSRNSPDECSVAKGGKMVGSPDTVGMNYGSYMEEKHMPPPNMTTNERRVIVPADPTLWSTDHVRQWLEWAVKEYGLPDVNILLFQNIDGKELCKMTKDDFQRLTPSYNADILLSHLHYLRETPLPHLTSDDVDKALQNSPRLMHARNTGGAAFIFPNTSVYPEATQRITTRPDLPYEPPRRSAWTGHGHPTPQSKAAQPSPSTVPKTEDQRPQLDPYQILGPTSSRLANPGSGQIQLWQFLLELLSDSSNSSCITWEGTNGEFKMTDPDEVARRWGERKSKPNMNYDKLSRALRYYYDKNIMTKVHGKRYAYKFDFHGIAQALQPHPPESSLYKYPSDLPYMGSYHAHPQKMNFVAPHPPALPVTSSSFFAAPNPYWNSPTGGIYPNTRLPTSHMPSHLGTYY
# Procedure, shortened: as §1
# [5] = biological target: ELF1 (Homo sapiens, UniProt P32519 1-619); settings: protein: recombinant; tags: N-terminal GST; dsDNA, one strand shown
# Procedure, shortened: as §1
# [6] = biological target: T5, EHF (Homo sapiens, UniProt Q9NZC4 1-300); settings: protein: recombinant; tags: N-terminal GST; dsDNA, one strand shown
# T5 sequence: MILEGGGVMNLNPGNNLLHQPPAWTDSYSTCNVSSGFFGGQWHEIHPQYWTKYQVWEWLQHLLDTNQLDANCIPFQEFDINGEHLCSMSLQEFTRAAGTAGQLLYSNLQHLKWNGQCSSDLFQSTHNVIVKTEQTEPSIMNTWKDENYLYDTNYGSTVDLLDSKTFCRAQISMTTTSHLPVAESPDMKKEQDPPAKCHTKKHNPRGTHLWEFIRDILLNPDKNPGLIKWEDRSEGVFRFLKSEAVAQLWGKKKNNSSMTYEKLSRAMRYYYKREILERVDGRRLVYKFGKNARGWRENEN
# Procedure, shortened: as §1
# [7] = biological target: SPI1 (Homo sapiens, UniProt P17947 1-270); settings: protein: recombinant; tags: N-terminal GST; dsDNA, one strand shown
# Procedure, shortened: as §1
# [8] = biological target: SPIB (Homo sapiens, UniProt Q01892 1-262); settings: protein: recombinant; tags: N-terminal GST; dsDNA, one strand shown
# Procedure, shortened: as §1
# [9] = biological target: T6, ELK3 (Homo sapiens, UniProt P41970 1-407); settings: protein: recombinant; tags: N-terminal GST; dsDNA, one strand shown
# T6 sequence: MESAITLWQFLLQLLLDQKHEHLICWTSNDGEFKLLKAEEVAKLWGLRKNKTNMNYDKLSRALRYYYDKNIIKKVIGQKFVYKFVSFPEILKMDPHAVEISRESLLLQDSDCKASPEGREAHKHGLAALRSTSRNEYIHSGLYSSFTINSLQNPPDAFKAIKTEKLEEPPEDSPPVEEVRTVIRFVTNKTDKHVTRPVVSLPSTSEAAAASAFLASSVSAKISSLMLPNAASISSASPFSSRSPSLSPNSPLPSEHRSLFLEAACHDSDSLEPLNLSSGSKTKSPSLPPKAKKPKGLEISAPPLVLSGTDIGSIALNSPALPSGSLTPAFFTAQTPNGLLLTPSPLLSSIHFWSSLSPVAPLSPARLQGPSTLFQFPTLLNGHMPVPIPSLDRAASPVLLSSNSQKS
# Procedure, shortened: as §1
# [10] = biological target: T7, FEV (Homo sapiens, UniProt Q99581 1-238); settings: protein: recombinant; tags: N-terminal GST; dsDNA, one strand shown
# T7 sequence: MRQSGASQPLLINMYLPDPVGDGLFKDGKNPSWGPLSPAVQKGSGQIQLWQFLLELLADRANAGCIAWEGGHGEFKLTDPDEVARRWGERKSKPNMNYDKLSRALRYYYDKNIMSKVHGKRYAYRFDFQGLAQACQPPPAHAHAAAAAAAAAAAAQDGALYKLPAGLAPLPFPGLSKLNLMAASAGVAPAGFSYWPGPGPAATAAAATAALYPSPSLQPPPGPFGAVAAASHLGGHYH
# Procedure, shortened: as §1
# [11] = biological target: ETV5 (Homo sapiens, UniProt P41161 1-510); settings: protein: recombinant; tags: N-terminal GST; dsDNA, one strand shown
# Procedure, shortened: as §1
# [12] = biological target: HSF1 (Homo sapiens, UniProt Q00613 1-529); settings: protein: recombinant; tags: N-terminal GST; chain copies: 3; dsDNA, one strand shown
# Procedure, shortened: as §1
# [13] = biological target: T8, SPIC (Homo sapiens, UniProt Q8N5J4 1-248); settings: protein: recombinant; tags: N-terminal GST; dsDNA, one strand shown
# T8 sequence: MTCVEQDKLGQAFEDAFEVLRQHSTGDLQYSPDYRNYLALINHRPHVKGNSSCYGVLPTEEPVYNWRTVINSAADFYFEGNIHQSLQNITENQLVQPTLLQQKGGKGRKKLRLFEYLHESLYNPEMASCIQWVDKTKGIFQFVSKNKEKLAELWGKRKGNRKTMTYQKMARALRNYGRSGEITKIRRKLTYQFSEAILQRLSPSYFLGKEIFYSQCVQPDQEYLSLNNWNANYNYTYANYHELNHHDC
# Procedure, shortened: as §1
# [14] = biological target: ELF4 (Homo sapiens, UniProt Q99607 1-663); settings: protein: recombinant; tags: N-terminal GST; dsDNA, one strand shown
# Procedure, shortened: as §1
# [15] = biological target: T9, ELK4 (Homo sapiens, UniProt P28324-2 1-405); settings: protein: recombinant; tags: N-terminal GST; dsDNA, one strand shown
# T9 sequence: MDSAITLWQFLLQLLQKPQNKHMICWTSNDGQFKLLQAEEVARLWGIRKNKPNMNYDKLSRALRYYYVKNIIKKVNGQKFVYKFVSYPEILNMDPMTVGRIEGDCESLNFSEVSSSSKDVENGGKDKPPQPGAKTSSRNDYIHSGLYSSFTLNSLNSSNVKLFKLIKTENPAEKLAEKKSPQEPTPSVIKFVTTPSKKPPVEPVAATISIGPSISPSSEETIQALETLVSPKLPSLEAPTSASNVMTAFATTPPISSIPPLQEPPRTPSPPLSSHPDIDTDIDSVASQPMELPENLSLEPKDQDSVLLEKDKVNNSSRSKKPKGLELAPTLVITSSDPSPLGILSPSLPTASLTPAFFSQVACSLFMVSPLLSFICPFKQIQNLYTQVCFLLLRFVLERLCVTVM
# Procedure, shortened: as §1
# [16] = biological target: T10, ETV2 (Homo sapiens, UniProt O00321 1-342); settings: protein: recombinant; tags: N-terminal GST; dsDNA, one strand shown
# T10 sequence: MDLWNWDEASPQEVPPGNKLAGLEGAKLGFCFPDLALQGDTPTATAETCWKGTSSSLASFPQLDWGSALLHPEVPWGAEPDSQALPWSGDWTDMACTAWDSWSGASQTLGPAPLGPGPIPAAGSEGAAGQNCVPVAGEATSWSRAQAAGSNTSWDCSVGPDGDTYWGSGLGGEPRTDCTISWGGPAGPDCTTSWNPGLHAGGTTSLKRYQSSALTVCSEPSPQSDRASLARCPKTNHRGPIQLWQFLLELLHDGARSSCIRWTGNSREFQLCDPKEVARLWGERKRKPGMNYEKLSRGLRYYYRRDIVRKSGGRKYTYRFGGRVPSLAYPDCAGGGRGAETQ
# Procedure, shortened: as §1
# [17] = biological target: T11, ELF3 (Homo sapiens, UniProt P78545 1-371); settings: protein: recombinant; tags: N-terminal GST; dsDNA, one strand shown
# T11 sequence: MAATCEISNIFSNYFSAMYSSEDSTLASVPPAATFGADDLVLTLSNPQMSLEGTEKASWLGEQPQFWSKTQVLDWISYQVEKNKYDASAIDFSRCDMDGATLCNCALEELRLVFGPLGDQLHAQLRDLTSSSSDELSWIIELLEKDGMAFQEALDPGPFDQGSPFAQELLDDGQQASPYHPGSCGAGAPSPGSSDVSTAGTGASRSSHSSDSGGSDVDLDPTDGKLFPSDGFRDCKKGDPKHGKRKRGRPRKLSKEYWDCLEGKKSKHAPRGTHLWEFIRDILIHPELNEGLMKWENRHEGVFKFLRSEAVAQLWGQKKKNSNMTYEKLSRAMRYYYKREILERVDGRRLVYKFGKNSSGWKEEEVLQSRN
# Procedure, shortened: as §1
# [18] = biological target: CRX (Homo sapiens, UniProt O43186 1-299); settings: protein: recombinant; tags: N-terminal GST; dsDNA, one strand shown
# Procedure, shortened: as §1
# [19] = biological target: ETV1 (Homo sapiens, UniProt P50549 1-477); settings: protein: recombinant; tags: N-terminal GST; dsDNA, one strand shown
# Procedure, shortened: as §1
# HSF1, sequence (Q00613 whole entry): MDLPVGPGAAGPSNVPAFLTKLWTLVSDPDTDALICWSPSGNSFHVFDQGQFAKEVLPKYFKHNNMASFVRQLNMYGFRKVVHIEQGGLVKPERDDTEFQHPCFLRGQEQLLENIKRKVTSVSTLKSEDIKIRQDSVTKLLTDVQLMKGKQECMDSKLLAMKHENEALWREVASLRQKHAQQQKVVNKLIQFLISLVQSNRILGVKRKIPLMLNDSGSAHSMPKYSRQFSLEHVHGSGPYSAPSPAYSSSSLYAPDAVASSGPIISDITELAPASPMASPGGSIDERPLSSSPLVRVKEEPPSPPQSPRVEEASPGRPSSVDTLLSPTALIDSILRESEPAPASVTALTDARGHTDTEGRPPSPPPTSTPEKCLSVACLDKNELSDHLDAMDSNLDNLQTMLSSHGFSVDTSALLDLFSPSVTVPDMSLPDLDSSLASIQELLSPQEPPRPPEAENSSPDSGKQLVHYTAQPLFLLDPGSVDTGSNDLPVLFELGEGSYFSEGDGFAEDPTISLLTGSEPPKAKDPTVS
# ELF4, sequence (Q99607 whole entry): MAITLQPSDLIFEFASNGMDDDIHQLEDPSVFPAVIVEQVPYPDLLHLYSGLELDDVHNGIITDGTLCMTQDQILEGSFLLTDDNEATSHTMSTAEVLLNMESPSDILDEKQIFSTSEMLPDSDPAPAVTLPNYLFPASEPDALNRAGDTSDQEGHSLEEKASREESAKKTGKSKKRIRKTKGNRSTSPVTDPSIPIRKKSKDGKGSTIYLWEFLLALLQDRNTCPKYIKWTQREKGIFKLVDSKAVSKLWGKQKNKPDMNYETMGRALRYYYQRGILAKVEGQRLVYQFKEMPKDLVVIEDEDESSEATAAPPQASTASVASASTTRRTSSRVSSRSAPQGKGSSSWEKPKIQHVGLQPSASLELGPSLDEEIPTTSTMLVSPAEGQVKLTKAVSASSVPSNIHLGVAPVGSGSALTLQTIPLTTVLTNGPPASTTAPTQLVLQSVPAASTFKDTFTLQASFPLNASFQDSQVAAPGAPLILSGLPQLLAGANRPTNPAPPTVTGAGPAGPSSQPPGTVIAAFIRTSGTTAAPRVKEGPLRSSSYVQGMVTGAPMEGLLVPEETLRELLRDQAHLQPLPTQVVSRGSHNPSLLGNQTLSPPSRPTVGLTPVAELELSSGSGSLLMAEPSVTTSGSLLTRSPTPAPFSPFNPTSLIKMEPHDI
# ELF1, sequence (P32519 whole entry): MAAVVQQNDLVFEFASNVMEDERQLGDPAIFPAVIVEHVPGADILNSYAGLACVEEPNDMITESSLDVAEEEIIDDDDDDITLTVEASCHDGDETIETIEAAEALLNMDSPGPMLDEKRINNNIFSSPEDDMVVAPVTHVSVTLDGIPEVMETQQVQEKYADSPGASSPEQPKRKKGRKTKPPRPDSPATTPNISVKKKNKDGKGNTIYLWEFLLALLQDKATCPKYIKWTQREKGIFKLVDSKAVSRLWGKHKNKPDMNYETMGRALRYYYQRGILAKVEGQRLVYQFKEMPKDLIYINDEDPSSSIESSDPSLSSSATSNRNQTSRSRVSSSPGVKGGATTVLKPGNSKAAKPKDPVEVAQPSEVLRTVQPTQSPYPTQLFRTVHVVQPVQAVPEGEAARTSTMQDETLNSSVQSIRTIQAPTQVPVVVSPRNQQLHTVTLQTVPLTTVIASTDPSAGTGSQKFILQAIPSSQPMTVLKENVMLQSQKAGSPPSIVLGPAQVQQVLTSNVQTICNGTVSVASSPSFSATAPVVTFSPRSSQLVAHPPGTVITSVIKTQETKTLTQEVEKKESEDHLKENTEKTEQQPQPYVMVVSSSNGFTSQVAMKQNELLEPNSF
# SPIB, sequence (Q01892 whole entry): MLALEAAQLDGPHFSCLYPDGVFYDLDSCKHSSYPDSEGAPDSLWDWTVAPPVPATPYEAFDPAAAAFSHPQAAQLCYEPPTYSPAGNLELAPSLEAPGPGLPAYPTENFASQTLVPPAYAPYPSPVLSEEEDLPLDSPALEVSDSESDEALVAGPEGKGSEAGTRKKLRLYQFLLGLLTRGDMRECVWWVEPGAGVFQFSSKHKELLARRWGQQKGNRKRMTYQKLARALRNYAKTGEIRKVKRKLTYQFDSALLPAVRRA
# CRX, sequence (O43186 whole entry): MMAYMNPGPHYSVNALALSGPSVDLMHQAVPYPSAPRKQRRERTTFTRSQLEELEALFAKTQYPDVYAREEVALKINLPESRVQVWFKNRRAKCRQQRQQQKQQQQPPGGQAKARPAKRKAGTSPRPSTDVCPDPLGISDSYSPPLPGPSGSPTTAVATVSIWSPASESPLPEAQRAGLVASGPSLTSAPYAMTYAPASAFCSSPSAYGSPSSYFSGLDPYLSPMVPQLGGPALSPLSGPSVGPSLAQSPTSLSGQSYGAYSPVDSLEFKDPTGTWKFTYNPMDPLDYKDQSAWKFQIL
# ETV1, sequence (P50549 whole entry): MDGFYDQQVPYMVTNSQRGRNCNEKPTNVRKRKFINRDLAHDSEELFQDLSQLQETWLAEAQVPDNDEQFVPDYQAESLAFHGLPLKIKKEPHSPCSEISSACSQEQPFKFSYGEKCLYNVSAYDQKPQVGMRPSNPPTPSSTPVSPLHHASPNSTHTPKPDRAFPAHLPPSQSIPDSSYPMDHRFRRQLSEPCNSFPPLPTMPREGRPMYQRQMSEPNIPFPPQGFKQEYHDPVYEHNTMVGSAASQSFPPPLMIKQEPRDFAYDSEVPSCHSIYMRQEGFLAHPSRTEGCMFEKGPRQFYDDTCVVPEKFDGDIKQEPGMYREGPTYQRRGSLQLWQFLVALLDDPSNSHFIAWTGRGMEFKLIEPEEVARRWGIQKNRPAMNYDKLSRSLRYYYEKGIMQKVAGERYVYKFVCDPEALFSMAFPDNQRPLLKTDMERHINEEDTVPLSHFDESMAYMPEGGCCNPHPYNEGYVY
# ETV5, sequence (P41161 whole entry): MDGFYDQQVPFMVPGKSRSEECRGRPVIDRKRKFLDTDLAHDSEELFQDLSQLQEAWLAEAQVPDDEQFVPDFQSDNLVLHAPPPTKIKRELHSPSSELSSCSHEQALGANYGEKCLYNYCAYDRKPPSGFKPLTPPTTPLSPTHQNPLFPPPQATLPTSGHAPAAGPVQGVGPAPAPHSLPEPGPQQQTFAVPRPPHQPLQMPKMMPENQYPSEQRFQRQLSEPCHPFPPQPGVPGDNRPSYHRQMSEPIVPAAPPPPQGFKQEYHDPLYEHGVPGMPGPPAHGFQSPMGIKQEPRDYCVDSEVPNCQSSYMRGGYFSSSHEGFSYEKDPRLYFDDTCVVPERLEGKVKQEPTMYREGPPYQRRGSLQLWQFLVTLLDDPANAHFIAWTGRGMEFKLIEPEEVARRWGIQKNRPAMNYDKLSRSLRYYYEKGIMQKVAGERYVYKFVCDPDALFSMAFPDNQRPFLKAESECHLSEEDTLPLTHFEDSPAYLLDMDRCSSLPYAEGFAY
sequence,measurement,setting,value
AAGTTT,binding signal,[1],"1.42 fold enrichment (6-mer frequency, TF over GST control)"
same,binding signal,[2],"1.48 fold enrichment (6-mer frequency, TF over GST control)"
same,binding signal,[3],"1.42 fold enrichment (6-mer frequency, TF over GST control)"
same,binding signal,[4],"1.36 fold enrichment (6-mer frequency, TF over GST control)"
same,binding signal,[5],"1.37 fold enrichment (6-mer frequency, TF over GST control)"
same,binding signal,[6],"1.5 fold enrichment (6-mer frequency, TF over GST control)"
same,binding signal,[7],"1.45 fold enrichment (6-mer frequency, TF over GST control)"
same,binding signal,[8],"1.6 fold enrichment (6-mer frequency, TF over GST control)"
same,binding signal,[9],"1.44 fold enrichment (6-mer frequency, TF over GST control)"
same,binding signal,[10],"1.35 fold enrichment (6-mer frequency, TF over GST control)"
same,binding signal,[11],"1.37 fold enrichment (6-mer frequency, TF over GST control)"
same,binding signal,[12],"1.5 fold enrichment (6-mer frequency, TF over GST control)"
same,binding signal,[13],"1.29 fold enrichment (6-mer frequency, TF over GST control)"
same,binding signal,[14],"1.39 fold enrichment (6-mer frequency, TF over GST control)"
same,binding signal,[15],"1.27 fold enrichment (6-mer frequency, TF over GST control)"
same,binding signal,[16],"1.44 fold enrichment (6-mer frequency, TF over GST control)"
same,binding signal,[17],"1.35 fold enrichment (6-mer frequency, TF over GST control)"
same,binding signal,[18],"1.38 fold enrichment (6-mer frequency, TF over GST control)"
same,binding signal,[19],"1.51 fold enrichment (6-mer frequency, TF over GST control)"

# Source: PMC7862700, “An all-to-all approach to the identification of sequence-specific readers for epigenetic DNA modifications on cytosine”
